Test system: Vero E6 infected with SARS-CoV-2
Test: inhibition of SARS-CoV-2 cytopathic effect; higher = more antiviral protection, active = above 15
Settings: 48 h

Measured: inhibition of SARS-CoV-2 cytopathic effect

Cc1c(C(=O)NN2CCOCC2)nn(-c2ccc(Cl)cc2Cl)c1-c1ccc(I)cc1
inactive: 1 nM 0.53% | 8.33 nM 1.48% | 100 nM 1.24% | 833.33 nM -2.07% | 10000 nM 1.16%

Cc1cc(O)c2c(c1)C(=O)c1cc(O)cc(O)c1C2=O [emodin]
inactive: 1 nM -1.74% | 8.33 nM 0.93% | 100 nM -1.79% | 833.33 nM 1.29% | 10000 nM 2.24%

Cc1onc(-c2ccccc2Cl)c1C(=O)N[C@@H]1C(=O)N2[C@@H]1SC(C)(C)[C@@H]2C(=O)O [cloxacillin]
inactive: 1 nM 2.33% | 8.33 nM -1.52% | 100 nM 0.8% | 833.33 nM 3.43% | 10000 nM 1.27%

CCn1cnc(C(=O)NC)c1C(=O)NC [ethimizol]
inactive: 1 nM -1.81% | 8.33 nM 0.39% | 100 nM -1.18% | 833.33 nM 1.42% | 10000 nM 1.32%

COc1ccc(CN(CCN(C)C)c2ccccn2)cc1 [mepyramine]
inactive: 1 nM -3.35% | 8.33 nM -2.48% | 100 nM -1.11% | 833.33 nM 2.27% | 10000 nM 1.04%

CC[C@@H](C)Nc1cc(C(=O)N[C@H]2C[C@H]3CC[C@@H](C2)N3c2ccc(C(=O)C3CC3)cn2)c(C)cc1C(N)=O
inactive: 1 nM 1.52% | 8.33 nM 1.25% | 100 nM -3.63% | 833.33 nM 2.73% | 10000 nM 1.28%

c1ccc([C@H]2CNCc3ccccc32)cc1 [4-phenyl-1,2,3,4-tetrahydroisoquinoline]
inactive: 1 nM -0.57% | 8.33 nM 5.18% | 100 nM 3.96% | 833.33 nM 8.92% | 10000 nM 3%

CCCn1c(=O)c2nc(-c3ccccc3)[nH]c2n(CCC)c1=O [1,3-dipropyl-8-phenylxanthine]
inactive: 1 nM -3.41% | 8.33 nM -2.62% | 100 nM -2.96% | 833.33 nM -3.56% | 10000 nM -1.61%

O=c1[nH]c2ccccc2n1CCCN1CCN(C(c2ccccc2)c2ccccc2)CC1 [oxatomide]
inactive: 1 nM -0.36% | 8.33 nM 2.61% | 100 nM 1.85% | 833.33 nM 1.64% | 10000 nM -7.26%

CN(C)C/C=C(/c1ccc(Br)cc1)c1cccnc1 [zimelidine]
inactive: 1 nM 0.58% | 8.33 nM 1.8% | 100 nM 0.96% | 833.33 nM -1% | 10000 nM -1.69%

O=C1OC2(c3ccc(O)cc3Oc3cc(O)ccc32)c2ccccc21 [fluorescein]
inactive: 1 nM -8.63% | 8.33 nM -9.87% | 100 nM -11.5% | 833.33 nM -5.06% | 10000 nM -7.22%

COCCNC(=O)Cn1cnc([N+](=O)[O-])n1 [sanazole]
inactive: 1 nM -0.19% | 8.33 nM 0.45% | 100 nM -0.68% | 833.33 nM -0.43% | 10000 nM -3%

COc1ccccc1OCC(O)CO (stereo not given) [guaifenesin]
inactive: 1 nM 1.29% | 8.33 nM 1.07% | 100 nM 0% | 833.33 nM 0.99% | 10000 nM 0.94%

O[C@@H](CN1CCNCC1)Cn1c2ccc(Br)cc2c2cc(Br)ccc21 [BAX-channel-blocker]
inactive: 1 nM 10.2% | 8.33 nM 4.29% | 100 nM 2.27% | 833.33 nM 2.49% | 10000 nM -21.9%

COc1ccn2ncc(-c3nc4[nH]nc(NC(=O)c5ccc(F)cc5)c4cc3F)c2c1
inactive: 1 nM 1.72% | 8.33 nM -0.95% | 100 nM 0.38% | 833.33 nM -3.07% | 10000 nM -6.79%

O=C(NC(O)C(Cl)(Cl)Cl)NC(O)C(Cl)(Cl)Cl (stereo not given) [dicloralurea]
inactive: 1 nM -4.23% | 8.33 nM -2.71% | 100 nM -0.82% | 833.33 nM -3.4% | 10000 nM -4.69%

COc1ccc(-c2csc(NC(=O)[C@H]3CCCCN3S(=O)(=O)c3ccc(C)cc3)n2)cc1
inactive: 1 nM 0.8% | 8.33 nM 2.33% | 100 nM 1.23% | 833.33 nM 2.63% | 10000 nM 1.27%

CN1CCC(=C2c3ccccc3C=Cc3ccccc32)CC1 [cyproheptadine]
inactive: 1 nM 1.35% | 8.33 nM -0.26% | 100 nM -1.02% | 833.33 nM -0.75% | 10000 nM -4.89%

CCN(CC)C(=O)N[C@H]1C=C2c3cccc4[nH]cc(c34)C[C@H]2N(C)C1 [lisuride]
inactive: 1 nM -0.02% | 8.33 nM 2.67% | 100 nM 0.39% | 833.33 nM 7.27% | 10000 nM -0.37%

O=C1/C(=C/c2ccccc2)C[C@@]2(O)[C@H]3Cc4ccc(O)c5c4[C@@]2(CCN3CC2CC2)[C@H]1O5
inactive: 1 nM -2.61% | 8.33 nM 0.97% | 100 nM 1.2% | 833.33 nM 8.78% | 10000 nM -26.4%

CC(C)(O)c1ccn2c(-c3ccc(F)c(-c4ccc(F)cc4C#N)c3)cnc2c1F
inactive: 1 nM -0.56% | 8.33 nM 0.82% | 100 nM 0.5% | 833.33 nM -1.01% | 10000 nM -2.58%

COc1ccc2[nH]c(I)c(CCNC(C)=O)c2c1 [2-iodomelatonin]
inactive: 1 nM 3.34% | 8.33 nM 4.46% | 100 nM 0.99% | 833.33 nM 0.89% | 10000 nM 0.94%

Cc1c(C2CCN(CCc3ccccc3)CC2)noc1-c1ccc(Cl)cc1
inactive: 1 nM -1.74% | 8.33 nM 5.24% | 100 nM 6.13% | 833.33 nM 4.32% | 10000 nM -5.7%

CC1=CC[C@@H](C(C)(C)O)C[C@@H]1O [sobrepin]
inactive: 1 nM -10% | 8.33 nM -11.1% | 100 nM -11.4% | 833.33 nM -13.5% | 10000 nM -10.4%

Oc1ccc2c3c1O[C@H]1c4[nH]c5c(c4C[C@@]4(O)[C@@H](C2)N(CC2CC2)CC[C@]314)C[C@@]1(O)[C@H]2Cc3ccc(O)c4c3[C@@]1(CCN2CC1CC1)[C@H]5O4 [nor-binaltorphimine]
inactive: 1 nM 1.48% | 8.33 nM 0.42% | 100 nM 2.76% | 833.33 nM 1.16% | 10000 nM -1.05%

BrC1C(Br)C(Br)C(Br)C(Br)C1Br (stereo not given) [1,2,3,4,5,6-hexabromocyclohexane]
inactive: 1 nM -2.03% | 8.33 nM -1.15% | 100 nM -1.07% | 833.33 nM -1.96% | 10000 nM 9.07%

NCCc1c[nH]c2ccc(C(N)=O)cc12 [5-carboxamidotryptamine]
active: 833.33 nM 15.1%
inactive: 1 nM 2.2% | 8.33 nM 0.54% | 100 nM 3.52% | 10000 nM 1.89%

COc1ccc2c(O[C@@H]3C[C@H]4C(=O)N[C@]5(C(=O)NS(=O)(=O)C6CC6)C[C@H]5/C=C\CCCCN(C)C(=O)[C@@H]4C3)cc(-c3nc(C(C)C)cs3)nc2c1C [simeprevir]
inactive: 1 nM -0.41% | 8.33 nM 3.7% | 100 nM 2.68% | 833.33 nM -2.31% | 10000 nM 2.37%

CCS(=O)(=O)N(C)[C@@H]1c2cc(C#N)ccc2OC(C)(C)[C@H]1O.CCS(=O)(=O)N(C)[C@H]1c2cc(C#N)ccc2OC(C)(C)[C@@H]1O (racemic) [chromanol-(+/-)]
inactive: 1 nM -3.93% | 8.33 nM 0.47% | 100 nM -1.69% | 833.33 nM -0.89% | 10000 nM -1.62%

Nc1ccn([C@@H]2CS[C@H](CO)O2)c(=O)n1 [lamivudine]
inactive: 1 nM -0.38% | 8.33 nM 0.6% | 100 nM -0.56% | 833.33 nM -0.22% | 10000 nM 4.96%

CC[N+](CC)(CC)CC(=O)Nc1c(C)cccc1C
inactive: 1 nM -1.18% | 8.33 nM -2.04% | 100 nM 0.02% | 833.33 nM 0.8% | 10000 nM -0.17%

Oc1nc(O)c2cn[nH]c2n1 [oxypurinol]
inactive: 1 nM -1.15% | 8.33 nM -1.53% | 100 nM -2.43% | 833.33 nM -2.52% | 10000 nM 1.11%

O=[N+]([O-])c1ccccc1S(=O)(=O)NCC1CCC(CNC[C@H]2CCc3ccccc3C2)CC1 (stereo not given in full)
active: 10000 nM 42.4%
inactive: 1 nM 0.09% | 8.33 nM 1.35% | 100 nM -1.44% | 833.33 nM -4.04%

O=C(CCCCCCC(=O)Nc1cccnc1)NO [pyroxamide]
inactive: 1 nM 0.71% | 8.33 nM -1.1% | 100 nM 0.72% | 833.33 nM -1.43% | 10000 nM -5.97%

Oc1ncnc2[nH]ncc12 [allopurinol]
inactive: 1 nM -15.3% | 8.33 nM -12.3% | 100 nM -11.2% | 833.33 nM -10.9% | 10000 nM -7.04%

Cc1ccc(=O)n(-c2ccc(O)cc2)c1
inactive: 1 nM -3.24% | 8.33 nM -0.95% | 100 nM 1.12% | 833.33 nM 2.81% | 10000 nM 1.12%

C[C@@H](c1nc(-c2ccc(C#N)cc2)cs1)[C@](O)(Cn1cncn1)c1ccc(F)cc1F [ravuconazole]
inactive: 1 nM -0.11% | 8.33 nM -0.67% | 100 nM -0.09% | 833.33 nM -0.86% | 10000 nM 0.29%

CN1CCCN=C1COC(=O)C(O)(c1ccccc1)C1CCCCC1 (stereo not given) [oxyphencyclimine]
inactive: 1 nM 2.48% | 8.33 nM 0.59% | 100 nM 0.28% | 833.33 nM 2.86% | 10000 nM -1.14%

COc1ccc(CCN(C)CCCN2CCc3cc(OC)c(OC)cc3CC2=O)cc1OC [zatebradine]
inactive: 1 nM 0.14% | 8.33 nM 1.94% | 100 nM 1.29% | 833.33 nM 0.25% | 10000 nM -2.07%
